# Bioassay records from PubChem.
# Rows were chosen to be rich in hits. Some 2.6% of all compounds tested hit in one or more screens of this group.
# Cruzain inh Det – cruzain (T. cruzi) inhibition with detergent; P25779; purified cruzain, Z-FR-AMC fluorescence, 0.01% Triton; Potency, µM, hits mostly inhibitors; hit rate 0.43% among 200,000; AID 1478; note: nearly all actives have a fitted effect of over 40% in size
# Target sequence (P25779 123-467 limits assumed): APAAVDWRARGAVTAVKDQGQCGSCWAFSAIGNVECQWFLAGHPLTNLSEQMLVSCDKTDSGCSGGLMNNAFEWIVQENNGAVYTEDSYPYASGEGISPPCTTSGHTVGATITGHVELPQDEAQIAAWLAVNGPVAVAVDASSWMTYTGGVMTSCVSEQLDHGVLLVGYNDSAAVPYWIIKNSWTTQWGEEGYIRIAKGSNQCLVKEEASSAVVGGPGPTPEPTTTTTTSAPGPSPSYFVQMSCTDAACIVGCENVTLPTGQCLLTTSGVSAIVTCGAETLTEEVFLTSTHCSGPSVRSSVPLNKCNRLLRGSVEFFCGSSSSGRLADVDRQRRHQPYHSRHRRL
#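 Steps: dispense cruzain (1.5 nM final) in acetate buffer pH 5.5 with DTT and 0.01% Triton X-100; pin-transfer compounds; incubate 15 min RT; add Z-FR-AMC (2 uM final); read fluorescence every 30 s, using the 60 s intensity change.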
# Cruzain noTriton – cruzain (T. cruzi) inhibition without detergent; purified cruzain, Z-FR-AMC fluorescence, no detergent; Potency, µM, usual class: inhibitors; hit rate 2.3% among 200,000; AID 1476; note: nearly all actives have a fitted effect of over 40% in size
#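 Purified cruzain at 1.5 nM, pre-incubated 15 min with compound at room temperature in 100 mM sodium acetate pH 5.5, 5 mM DTT, 0.00005% Triton X-100. Reaction started with 2 uM Z-FR-AMC; AMC fluorescence increase over 60 s gives rate.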
# A number is an active result; - = inactive; ? = inconclusive. Calls come from the whole dose curve; as a rule, active = well fitted curve in the direction sought with a large enough effect; inconclusive = small, poorly fitted or top-dose-only effect, or another doubt; inactive = no such curve, though single readings can be large; an effect the other way counts as inactive or inconclusive.
SMILES,Cruzain inh Det,Cruzain noTriton
CN(C)CCCNc1oc(/C=C/c2ccc(F)cc2)nc1C#N,?,25.1µM
COc1ccc(C2Nc3ccccc3C(=O)N2Cc2ccco2)cc1COc1ccc([N+](=O)[O-])cc1 (stereo not drawn),-,?
Cc1[nH]c(=O)[nH]c(=O)c1CSc1nnc([C@@H](NC(=O)OC(C)(C)C)C(C)C)o1,-,-
COc1ccc(-n2nnnc2SCC(=O)c2ccc3c(c2)OCCO3)c(OC)c1,-,?
C[C@]12C[C@H](O)C3[C@@H](CCC4=CC(=O)CC[C@@]43C)[C@@H]1CC[C@@H]2C(=O)CO (stereo partly drawn),-,-
CC(C)(CCC(C)(C)c1ccccc1)c1ccccc1,-,-
N#C/C(C(=O)Oc1ccccc1)=C1/Nc2ccccc2-c2ccccc21,-,12.6µM
Cc1ccc(C)c(NC(=O)Cn2c(=O)n(Cc3nc(C)no3)c(=O)c3cc4c(cc32)OCO4)c1,-,-
CCc1nn2c(=O)cc(COC(=O)c3cccc(NC(=O)CCc4ccccc4)c3)nc2s1,-,-
Cc1cc(C)c2nc(SCC(=O)Nc3ccc(S(=O)(=O)N4CCCC4)cc3)c(C)cc2c1,-,13µM
CC1=CC(C)(C)NC(=S)N1c1ccc(C)cc1,-,-
CN(C)c1ccc(NC(=O)CSc2nc3ccccc3c(=O)n2C2CCCCC2)cc1,-,13µM
CCc1ccc(C(=O)COC(=O)C(NC(=O)C2CCC(C)CC2)C(C)C)cc1 (stereo not drawn),-,-
CS(C)(=O)=O,-,-
O=C(Nc1ccc(OC(F)F)c(Cl)c1)Nc1ccc2c(c1)OCO2,-,?
CCCSc1nc2c(cnn2-c2ccc(Cl)cc2)c(=O)[nH]1,-,10µM
O=C(NCCc1cn2ccccc2n1)C1CCCCC1,-,16µM
COCCCNC(=O)c1cc2c(=O)oc3ccc(C)cc3c2s1,-,-
CC(=O)NCCC(=O)Nc1cccc(S(=O)(=O)N(C)c2ccccc2)c1,-,-
CCc1ccc(S(=O)(=O)N(C(C)=O)c2ccc3oc4c(c3c2)CCCC4)cc1,-,-
O=C(CCN1CCCCC1)c1ccc2c(c1)OCCO2,-,-
Cc1ccc(C(=O)NNC(=O)CSc2nnc3c(n2)[nH]c2ccc(C)cc23)cc1,-,?
CCCCCCCCC[n+]1cccc2c3ccccc3ccc21,-,-
COc1ccc(N2CCN(C(c3ccccc3F)c3sc4nc(-c5ccco5)nn4c3O)CC2)cc1 (stereo not drawn),-,-
O=[N+]([O-])c1ccccc1S(=O)(=O)NCCC1=CCCCC1,-,-
SMILES,Cruzain inh Det,Cruzain noTriton
COc1ccccc1NC(=O)CSc1nc(N)cc(N)n1,-,-
COc1ccc(C2=C(C)C(=O)N(Cc3ccc(C(=O)Nc4cc(C)ccc4C)cc3)S2(=O)=O)cc1,-,?
Cc1ccc2onc(CNC(=O)N3CCN(c4cccc(C(F)(F)F)c4)CC3)c2c1,-,-
COc1cc2c(cc1NC(=S)Nc1cccc3ccccc13)oc1ccccc12,-,10µM
CCOc1ccccc1CN(CCc1ccc2c(c1)OCO2)Cc1cccc(OC)c1OC,-,-
COCCNC(=S)NCCCNc1nc2cc3c(cc2cc1C#N)OCO3,17.8µM,?
CCOC(=O)C1=C(CSCC(=O)OC)NC(=O)NC1c1cc(C)ccc1C (stereo not drawn),-,-
COc1ccc(OC)c(NS(=O)(=O)Cc2ccccc2)c1,-,31.6µM
CCOc1cc(-c2ccc(OC(=O)c3ccc(Cl)cc3)c(OC)c2)cc(=O)c2c(C)oc(C)c12,-,?
Cc1ccc(NCC(=O)N/N=C\C(Br)=C\c2ccccc2)cc1,-,13µM
COc1cc(-c2cccs2)cc(=O)c2c(C)oc(C)c12,-,20µM
Cc1ccc(NC(=O)CCC(=O)OCC(=O)c2ccc(-c3ccccc3)cc2)cc1,-,-
Cc1cccc(NC(=O)CS(=O)(=O)c2nc(-c3ccccc3)cn2-c2cccc(Cl)c2)c1C,-,10µM
O=C(COC(=O)c1cc(-c2ccc(Cl)s2)nc2ccccc12)NCc1ccco1,20µM,-
COc1ccc(C(=O)NCCc2sc(-c3ccc(Cl)cc3)nc2C)c(OC)c1,-,?
Cc1ccc(C(=O)NC(=S)NNS(=O)(=O)c2ccc(C)cc2)cc1,?,-
Cc1ccc2c(CC(=O)Nc3ccc(S(=O)(=O)N4CCCCC4)cc3)coc2c1C,-,25.1µM
Nc1nc(-c2ccco2)nc(N2CCCCC2)n1,-,-
COc1ccc(-c2nc3cnc(Nc4ccccc4)nc3n(Cc3cccs3)c2=O)cc1,-,-
O=c1c2ccccc2c2c(O)nc(-c3ccccc3)n2n1Cc1ccccc1,-,3.98µM
N#CCC(=N)N1CCN(c2cccc(Cl)c2)CC1,-,13µM
CC1=C(C(=O)OC2CCCC2)C(c2cccc(Cl)c2Cl)CC(=O)N1 (stereo not drawn),-,-
CNc1nc(N/N=C/c2ccc([N+](=O)[O-])cc2)nc(Nc2ccccc2)n1,-,-
Cc1ccc(NC(=O)N2CCN(C)c3ncccc32)cc1C,-,-
O=C(CCNS(=O)(=O)c1ccc2c(c1)CCN2C(=O)C1CC1)Nc1ccc(Cl)cc1,-,-
